Measured values: PubChem BioAssay AID1942 (Johns Hopkins Ion Channel Center, 2009)
Among all 2,400 compounds or so, about 580 (24%) were called active. A selection follows. Unmarked numbers belong to inactive results.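 How the source made its calls: active means activity change at or above the mean plus 3 SD of buffer wells without dofetilide, per plate; inactive means the rest.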

biological target: Potassium voltage-gated channel subfamily KQT member 2 (Rattus norvegicus) (UniProt O88943); experiment: rat KCNQ2 channel activation by compounds alone, confirmation, counter-screen for hERG block protector project, cell-based, CHO, FluxOR thallium flux (AID 1942); settings: CHO-KCNQ2 cells, FluxOR thallium flux fluorescence; at 10 µM; active compounds read high;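 further: normalized value minus buffer-control mean plus three SD of buffer wells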
Sequence (O88943 whole entry, looked up): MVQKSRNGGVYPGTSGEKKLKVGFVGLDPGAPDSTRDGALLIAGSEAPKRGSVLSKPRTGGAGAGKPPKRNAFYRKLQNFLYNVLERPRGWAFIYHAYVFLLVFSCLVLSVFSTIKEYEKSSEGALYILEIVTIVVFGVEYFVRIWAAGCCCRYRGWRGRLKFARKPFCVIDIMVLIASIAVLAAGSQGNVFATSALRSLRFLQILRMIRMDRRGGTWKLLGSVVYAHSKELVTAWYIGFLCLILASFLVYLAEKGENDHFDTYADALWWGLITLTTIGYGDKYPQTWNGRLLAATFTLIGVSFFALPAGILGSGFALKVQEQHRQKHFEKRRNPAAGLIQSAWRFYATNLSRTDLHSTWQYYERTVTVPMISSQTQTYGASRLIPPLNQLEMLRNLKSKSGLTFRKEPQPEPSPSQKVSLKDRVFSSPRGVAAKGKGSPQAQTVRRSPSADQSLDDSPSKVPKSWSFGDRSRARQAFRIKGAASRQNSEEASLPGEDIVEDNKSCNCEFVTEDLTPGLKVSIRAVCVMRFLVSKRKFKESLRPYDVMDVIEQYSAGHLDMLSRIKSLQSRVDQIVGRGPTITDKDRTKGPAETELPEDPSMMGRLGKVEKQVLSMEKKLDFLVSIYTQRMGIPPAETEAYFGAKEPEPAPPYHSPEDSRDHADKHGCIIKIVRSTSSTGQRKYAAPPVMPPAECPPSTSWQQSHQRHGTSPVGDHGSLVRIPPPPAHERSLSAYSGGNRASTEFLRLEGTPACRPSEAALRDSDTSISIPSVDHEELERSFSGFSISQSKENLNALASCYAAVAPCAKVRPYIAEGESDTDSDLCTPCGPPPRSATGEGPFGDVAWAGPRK

| Compound | activity change, less the hit threshold |
| --- | --- |
| O=c1c2cc(Cl)ccc2[nH]c(=S)n1Cc1cccs1 | -11.7% |
| Cc1cc(C)cc(-n2ncc3c2CCCC3NC(=O)c2csnn2)c1 (configuration not stated) | -28.6% |
| NC(=O)[C@@H]1CCCN1Cc1nc(Cc2ccccc2Cl)no1 | -17.5% |
| COc1ccc(CNC(=O)C(=O)c2cn(CC(=O)N3CCCC3)c3ccccc23)cc1 | -11.5% |
| CCC(=O)NC(=S)NNC(=O)c1ccccc1[N+](=O)[O-] | -19.6% |
| Cc1ccc(N=Nc2ccc(O)c3ncccc23)cc1 | -4.3% |
| COC(=O)c1cc(-c2ccc(C)cc2)n[nH]1 | -3.5% |
| Cc1ccc(C(C)C)cc1OCCn1cncn1 | -20.3% |
| Cc1ccc(CNC(=O)CN2C(C)CCCC2C)cc1 (configuration not stated) | -17% |
| Cc1cccc(N2C(=O)C(O)=C(C(=O)c3cccs3)C2c2cccc(Oc3ccccc3)c2)n1 (configuration not stated) | -18.2% |
| CCCCNC(=S)NNC(=O)c1ccc2c(c1)OCO2 | -24.3% |
| O=C(c1csc(Nc2ccccc2Cl)n1)N1CCCC1 | -14.5% |
| COc1cccc(OC)c1C(=O)NC(=S)N1CCN(c2ccc(C(F)(F)F)cc2[N+](=O)[O-])CC1 | -33.8% |
| COC(=O)c1ccc(NC(=O)COC(=O)C2CC(=O)N(Cc3ccccc3)C2)cc1 (configuration not stated) | -26.7% |
| CC1=NN(C(=O)c2ccccc2Br)C(O)(c2ccc(Cl)cc2)C1 (configuration not stated) | -27.3% |
| O=C1c2ccccc2C(=O)N1CCc1nc(-c2ccccn2)no1 | -15.6% |
| CC(OC(=O)c1cc2c(s1)CCCCC2)C(=O)NC(N)=O (configuration not stated) | -23.7% |
| CCC(C)n1c(=S)[nH]c2ccccc2c1=O (configuration not stated) | 25% (active) |
| COc1ccc(-c2oc3ccccc3c(=O)c2OC(C)=O)cc1 | 7.3% (active) |
| CCOC(=O)N1CCN(C(=O)CSc2nc3c([nH]c4ccccc43)c(=O)n2CC)CC1 | -17.8% |
| CC1CCN(S(=O)(=O)c2ccc3nc(N4CCN(c5ccccc5)CC4)ccc3c2)CC1 | -25.2% |

| Compound | activity change, less the hit threshold |
| --- | --- |
| O=C(O)CCCn1cc(NC(=O)COc2ccc(F)cc2)cn1 | -25.3% |
| CCOC(=O)C1CCN(C(=O)COC(=O)c2nn(C)c(=O)c3ccccc23)CC1 | -21% |
| O=C(CSc1nnc(NC(=O)c2ccc(S(=O)(=O)N3CCOCC3)cc2)s1)Nc1ccccc1C(F)(F)F | -15.6% |
| Cc1ccc2nc(SCC(=O)N3CCCCCC3)nc(=O)n2c1 | -23.7% |
| COc1cccc(C(=O)NNC(=O)C(=O)Nc2ccc(C)cc2)c1 | 78.3% (active) |
| O=C(C1CC(=O)N(c2ccc3c(c2)OCCO3)C1)N1CCCC(C(F)(F)F)C1 (configuration not stated) | -22.3% |
| O=C(/C=C/Nc1ccc(F)cc1)c1ccco1 | -17.3% |
| Cc1cc(-c2nnc(SCC(=O)Nc3ccc(C(F)(F)F)cc3)n2C)no1 | -23.1% |
| CCOc1cc(C(=O)NC)cc(OCC)c1OCC | -15.9% |
| Cc1ccccc1OC(=O)n1c(=S)oc2cc(Cl)ccc21 | 9.7% (active) |
| O=C(Nc1nnc(C2=COCCO2)o1)c1ccc(Br)cc1 | -2.3% |
| CC12CCC(C(=O)OC3CCCCC3)(OC1=O)C2(C)C (configuration not stated) | -26.6% |
| COc1cccc(/C=C2/C(=O)NN(c3ccc(C)c(C)c3)C2=O)c1 | -18% |
| CSc1nc(-c2ccccc2)[nH]c(=S)c1C(C)=O | 72.6% (active) |
| c1ccc(-c2ccc(-c3ccncn3)cc2)cc1 | -16.2% |
| CCOc1ccc(-n2cnc3sc(C)c(C)c3c2=O)cc1 | -26.5% |
| COc1cccc([C@@H]2Oc3ccc(OC)cc3C(=O)[C@H]2OC(=O)NCc2ccc3c(c2)OCO3)c1 | -12.3% |
| COc1ccc(S(=O)(=O)n2nc(C)c(S(=O)(=O)N3CCOCC3)c2C)cc1OC | -19% |
| O=C(NC(=S)N1CCc2ccccc21)c1ccco1 | 0.6% (active) |
| O=C(O)c1ccccc1NC(=O)c1cc2ccccc2oc1=O | -5.1% |
| Cc1noc(C)c1COc1cccc(C(=O)NCc2cccc(Cl)c2)c1 | -21.4% |

| Compound | activity change, less the hit threshold |
| --- | --- |
| Cc1ccccc1C(=O)c1cn[nH]c1-c1ccccc1O | -32.5% |
| COc1ccccc1C(=O)COC(=O)c1ccc(-n2cnnn2)cc1 | -14.7% |
| CC(=O)c1c(N2CCN(Cc3ccccc3)CC2)[nH]c(-c2ccccc2)nc1=S | 22.7% (active) |
| CC(=O)Nc1ccc(S(=O)(=O)N2CCC(C(=O)O)CC2)cc1 | -26.7% |
| CN(CC(=O)Nc1ccc(OC(F)(F)F)cc1)S(=O)(=O)c1cnc[nH]1 | -18.2% |
| CC(C)c1ccc(CNc2nc3nc4c(c(=O)n3[nH]2)CCC4)cc1 | 0.8% (active) |
| COC(=O)c1sccc1NC(=S)N1CC(C)CC(C)C1 (configuration not stated) | -25% |
| O=C(Nc1ccc(N2CCN(C(=O)c3ccc(Cl)cc3)CC2)cc1)c1ccc([N+](=O)[O-])o1 | -6.1% |
| Cc1ccc(Nc2cc(C)nn2-c2nc(C)cc(=O)[nH]2)cc1 | 68.6% (active) |
| O=[N+]([O-])c1ccc(Cl)c(/C=N/Nc2nc(N3CCOCC3)nc(N3CCOCC3)n2)c1 | -7.2% |
| Cc1cccc(NC(=O)CCNC(=O)c2ccco2)c1C | -12.3% |
| Fc1ccccc1-c1n[nH]c(=S)n1C1CC1 | -17.8% |
| O=C(Nc1ccccc1C(=O)O)c1cccc(NC(=O)c2ccccc2Br)c1 | -16% |
| CC(=O)NC1C(Oc2ccccc2C)OC(CO)C(O)C1O (configuration not stated) | -8.8% |
| COc1ccc(CC(=O)Nc2ccccc2Oc2ccccc2)cc1 | -0.3% |
| O=C(NC(=S)Nc1ccccc1)c1ccc(Br)o1 | 3.3% (active) |
| COc1ccc(CCNS(=O)(=O)c2csc(C(N)=O)c2)cc1OC | -18.8% |
| Cc1cccc(N=Cc2cc(Br)cc(Cl)c2O)c1 | 30.4% (active) |
| COc1ccc2ncc(OC(C)=O)cc2c1 | -7.9% |
| O=C(NC(=S)Nc1cccc([N+](=O)[O-])c1)c1ccco1 | -20.7% |
